Measurements: PubChem BioAssay (Tox21)
Inconclusive results are not listed. The source made the active and inactive calls. Unless noted, the call rests on the fitted dose curve; in most records, active means well fitted curve in the direction sought with a large enough effect in the repeat runs; inconclusive means weak or mixed curves; inactive means no such curve, though single readings can be large; an effect the other way counts as inactive or inconclusive.

How the values were obtained:
[1] = molecular target: Retinoic acid receptor RXR-alpha (Homo sapiens) (UniProt P19793); test: qHTS assay to identify small molecule agonists of the RXR signaling pathway (AID 1159527; calls by dose curve; further: nearly all actives have a fitted effect of over 35% in size)
Sequence of Retinoic acid receptor RXR-alpha (Homo sapiens) (P19793 whole entry, looked up): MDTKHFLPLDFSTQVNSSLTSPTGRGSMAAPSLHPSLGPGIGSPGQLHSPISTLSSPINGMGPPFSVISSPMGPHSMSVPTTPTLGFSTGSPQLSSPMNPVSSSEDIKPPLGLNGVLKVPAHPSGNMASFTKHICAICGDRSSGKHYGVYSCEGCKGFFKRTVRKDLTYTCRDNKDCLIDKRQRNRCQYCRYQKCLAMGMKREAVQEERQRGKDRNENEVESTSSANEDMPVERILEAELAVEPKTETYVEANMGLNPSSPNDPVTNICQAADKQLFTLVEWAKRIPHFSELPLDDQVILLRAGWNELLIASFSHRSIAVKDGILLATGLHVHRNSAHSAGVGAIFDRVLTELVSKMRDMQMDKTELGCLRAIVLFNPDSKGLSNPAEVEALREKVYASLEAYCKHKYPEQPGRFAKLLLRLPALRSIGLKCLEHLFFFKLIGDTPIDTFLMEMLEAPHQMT
Summary of the method: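 Reporter activation is measured as beta-lactamase activity via FRET substrate cleavage (emission 460/530 nm) in HEK 293T cells expressing an RXR-alpha-driven bla construct, following 16 hr compound exposure at 37 C.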

[2] = qHTS assay to identify small molecule agonists of the RXR signaling pathway - cell viability counter screen (AID 1159529); further: series mostly up to about 77 µM; nearly all actives have a fitted effect of over 50% in size
Summary of the method: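 Tox21 10K compounds were tested for cytotoxicity against GeneBLAzer RXR-alpha HEK 293T cells grown in 2% charcoal-stripped FBS. Exposure lasted 16 hr at 37 C, 5% CO2; viability read by CellTiter-Glo luminescence.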

[3] = qHTS assay to identify small molecule antagonists of the retinoid acid receptor (RAR) signaling pathway - cell viability counter screen (AID 1159551); further: nearly all actives have a fitted effect of over 35% in size
Summary of the method: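 C3RL4 RARE-luciferase cells, 1,000/well, incubated overnight, then dosed with compound plus 1 uM retinol (final). After 6 hr at 37 C, viability read by CellTiter-Glo ATP luminescence following 30 min at room temperature.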

[4] = qHTS assay to identify small molecule antagonists of the retinoic acid receptor (RAR) signaling pathway (AID 1159552; further: nearly all actives have a fitted effect of over 50% in size)
Summary of the method: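 Overnight-plated C3RL4 reporter cells get compound, then retinol to 1 uM final; plates sit 6 hr at 37 C, 5% CO2. A luciferase reagent is added and light output recorded after 30 min at room temperature.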

[5] = qHTS assay to identify small molecule agonists of the retinoic acid receptor (RAR) signaling pathway (AID 1159553)
Summary of the method: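 C3RL4 RARE-luciferase cells were seeded at 1,000/well and grown overnight at 37 C, then exposed to compounds for 6 hr at 37 C, 5% CO2. Luciferase reagent was added and luminescence was read after 30 min at room temperature.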

[6] = qHTS assay to identify small molecule antagonists of the estrogen related receptor (ERR) signaling pathway from Tox21 library - cell viability counter screen (AID 1224834); further: nearly all actives have a fitted effect of over 30% in size
Summary of the method: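 ERR reporter cells, 2,000 per well, rested 6 h, then exposed to compound in DMSO for 17.5 hours at 37 C. Viability read as fluorescence after 30 min with CellTiter-Fluor.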

[7] = molecular target: Luciferin 4-monooxygenase (Photinus pyralis) (UniProt P08659); test: qHTS assay to identify small molecule inhibitors of firefly luciferase (AID 1224835); further: series mostly up to about 120 µM; nearly all actives have a fitted effect of over 25% in size
Sequence of Luciferin 4-monooxygenase (Photinus pyralis) (P08659 whole entry, looked up): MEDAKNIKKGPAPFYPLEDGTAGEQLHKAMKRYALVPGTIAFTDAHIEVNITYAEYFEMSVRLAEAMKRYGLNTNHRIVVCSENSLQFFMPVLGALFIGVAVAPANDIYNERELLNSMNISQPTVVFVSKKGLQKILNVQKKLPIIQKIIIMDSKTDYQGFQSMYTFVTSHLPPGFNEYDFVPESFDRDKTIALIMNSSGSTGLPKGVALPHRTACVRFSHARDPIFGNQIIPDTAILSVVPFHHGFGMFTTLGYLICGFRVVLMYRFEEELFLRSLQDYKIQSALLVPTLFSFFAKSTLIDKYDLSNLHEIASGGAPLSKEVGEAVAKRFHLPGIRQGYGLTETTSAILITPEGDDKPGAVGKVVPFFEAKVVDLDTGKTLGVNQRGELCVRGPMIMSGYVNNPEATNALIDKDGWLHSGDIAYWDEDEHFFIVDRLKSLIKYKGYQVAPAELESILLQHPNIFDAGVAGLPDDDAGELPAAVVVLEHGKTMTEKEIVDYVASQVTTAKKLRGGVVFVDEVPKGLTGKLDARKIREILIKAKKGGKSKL
Summary of the method: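 Quantitative HTS format; KM concentrations of both substrates. Purified P. pyralis FLuc activity quantified from luminescence images.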

[8] = qHTS assay to identify small molecule agonists of the constitutive androstane receptor (CAR) signaling pathway - cell viability counter screen (AID 1224836); further: series mostly up to about 92 µM; nearly all actives have a fitted effect of over 45% in size
Summary of the method: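 Fluorescence from CellTiter-Fluor indicates live cells after 23 h exposure. The human hepatoma line expresses hCAR and a CYP2B6-2.2kb reporter. Incubation medium contains 0.75 uM PK11195 (final).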

[9] = qHTS assay to identify small molecule antagonists of the constitutive androstane receptor (CAR) signaling pathway - cell viability counter screen (AID 1224837); further: series mostly up to about 92 µM; nearly all actives have a fitted effect of over 45% in size
Summary of the method: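 HepG2 cells stably carrying hCAR and CYP2B6-2.2kb reporter, stimulated with 50 nM CITCO and compounds at 15 concentrations for 23 h at 37 C. Viability measured by CellTiter-Fluor fluorescence.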

[10] = molecular target: Nuclear receptor subfamily 1 group I member 3 (Homo sapiens) (UniProt Q14994); test: qHTS assay to identify small molecule antagonists of the constitutive androstane receptor (CAR) signaling pathway (AID 1224838); further: nearly all actives have a fitted effect of over 40% in size
Sequence of Nuclear receptor subfamily 1 group I member 3 (Homo sapiens) (Q14994 whole entry, looked up): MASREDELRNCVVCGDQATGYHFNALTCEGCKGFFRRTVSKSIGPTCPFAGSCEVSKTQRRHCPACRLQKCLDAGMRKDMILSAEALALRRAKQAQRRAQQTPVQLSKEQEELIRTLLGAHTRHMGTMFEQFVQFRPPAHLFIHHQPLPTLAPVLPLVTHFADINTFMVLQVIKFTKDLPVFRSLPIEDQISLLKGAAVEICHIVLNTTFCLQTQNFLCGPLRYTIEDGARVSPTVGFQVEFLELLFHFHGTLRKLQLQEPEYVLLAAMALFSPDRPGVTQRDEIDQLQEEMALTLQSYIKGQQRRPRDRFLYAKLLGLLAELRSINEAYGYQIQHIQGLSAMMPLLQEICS
Summary of the method: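 HepG2 cells stably carrying hCAR and a CYP2B6-2.2kb luciferase reporter, seeded 4 hrs before compound (15 concentrations). Stimulated with 50 nM CITCO for 24 hr at 37 C. ONE-Glo luminescence read after 30 min at room temperature.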

[11] = molecular target: Nuclear receptor subfamily 1 group I member 3 (Homo sapiens) (UniProt Q14994); test: qHTS assay to identify small molecule agonists of the constitutive androstane receptor (CAR) signaling pathway (AID 1224839); further: series mostly up to about 92 µM; nearly all actives have a fitted effect of over 15% in size
Summary of the method: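 Stable hCAR/CYP2B6-2.2kb HepG2 line in DMEM with 10% FBS; compounds (15 concentrations) and 0.75 uM PK11195 final, 24 h at 37 C/5% CO2, then ONE-Glo luminescence after 30 min.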

[12] = qHTS assay to identify small molecule antagonists of the estrogen related receptor signaling pathway with the pleiotropic PPARgamma coactivator (PGC) from Tox21 10K library - cell viability counter screen (AID 1224840; active means well fitted cell-killing curve with a large enough effect in the repeat runs, not every such curve was filed as active; further: nearly all actives have a fitted effect of over 40% in size)
Summary of the method: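 PGC/ERR cells (2,000/well) plated 6 h, then compound-treated for 17.5 h at 37 C. Viability measured by CellTiter-Fluor fluorescence after 30 min at 37 C, multiplexed with the pathway assay.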

[13] = molecular target: Thyrotropin receptor (Homo sapiens) (UniProt P16473); test: qHTS assay to identify small molecule agonists of the thyroid stimulating hormone receptor (TSHR) signaling pathway (AID 1224843; calls by dose curve; further: nearly all actives have a fitted effect of over 45% in size)
Sequence of Thyrotropin receptor (Homo sapiens) (P16473 whole entry, looked up): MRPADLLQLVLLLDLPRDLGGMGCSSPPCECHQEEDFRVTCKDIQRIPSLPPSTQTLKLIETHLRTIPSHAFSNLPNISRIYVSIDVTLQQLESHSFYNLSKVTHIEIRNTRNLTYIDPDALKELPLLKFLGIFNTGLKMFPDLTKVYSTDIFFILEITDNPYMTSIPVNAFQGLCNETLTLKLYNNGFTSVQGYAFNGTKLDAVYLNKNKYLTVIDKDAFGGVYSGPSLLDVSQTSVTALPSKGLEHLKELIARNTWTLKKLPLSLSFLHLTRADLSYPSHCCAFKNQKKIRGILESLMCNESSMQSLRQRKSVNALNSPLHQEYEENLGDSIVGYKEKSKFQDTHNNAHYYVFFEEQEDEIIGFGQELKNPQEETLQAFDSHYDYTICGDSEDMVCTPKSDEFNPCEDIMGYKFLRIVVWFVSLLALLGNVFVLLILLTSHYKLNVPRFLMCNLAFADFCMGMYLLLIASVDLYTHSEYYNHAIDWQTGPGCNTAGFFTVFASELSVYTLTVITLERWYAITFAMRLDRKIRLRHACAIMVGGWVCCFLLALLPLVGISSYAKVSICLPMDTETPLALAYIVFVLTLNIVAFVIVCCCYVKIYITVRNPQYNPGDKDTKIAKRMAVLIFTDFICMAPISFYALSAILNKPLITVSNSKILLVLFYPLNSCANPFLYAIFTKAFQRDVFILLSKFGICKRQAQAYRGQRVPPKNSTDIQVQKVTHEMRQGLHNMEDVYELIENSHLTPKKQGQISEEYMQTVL
Summary of the method: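 TSHR-expressing HEK293 cells (800 per well) were exposed to compounds for 30 min at room temperature. cAMP was then detected by HTRF competition with cAMP-d2 and anti-cAMP cryptate, read after 1 h at room temperature. Fifteen concentrations, triplicate.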

[14] = qHTS assay to identify small molecule agonists of the hypoxia (HIF-1) signaling pathway - cell viability counter screen (AID 1224844; calls by dose curve; further: nearly all actives have a fitted effect of over 50% in size)
Summary of the method: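 HRE-bla ME-180 cells, 2,000/well in 0.5% dialyzed FBS medium, treated 17 h at 37C with compounds. Viability read in the same wells as the bla reporter, by CellTiter-Glo luminescence after 30 min at room temperature.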

[15] = qHTS assay to identify small molecule agonists of H2AX (AID 1224845; active means well fitted activation curve with a large enough effect in the signal ratio in the repeat runs, not every such curve was filed as active; the % refers to the signal ratio)
Summary of the method: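 Wild-type CHO-K1 cells plated overnight, then exposed 3 hr at 37C to compounds at 15 concentrations (0.76% DMSO). Lysed, then HTRF anti-pH2AX(S139)-cryptate/anti-H2AX-d2 detection after 24 hr at room temperature; emissions 665 and 620 nm.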

[16] = qHTS assay to identify small molecule agonists of H2AX - cell viability counter screen (AID 1224847; calls by dose curve; further: top concentration of the series differs between compounds; nearly all actives have a fitted effect of over 30% in size)
Summary of the method: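 Viability of CHO-K1 (wild type) cells after 3 hr compound exposure was measured by CellTiter-Glo luminescence.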

[17] = qHTS assay to identify small molecule antagonists of the estrogen related receptor signaling pathway with the pleiotropic PPARgamma coactivator (PGC) from Tox21 10K library (AID 1224841; call rule not given here; further: series mostly up to about 92 µM; actives are mostly falling curves and most rising ones were filed inactive; nearly all actives have a fitted effect of over 50% in size)
Summary of the method: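 PGC/ERR cell line, 2,000 cells/well, pre-incubated 6 hours at 37 C, then exposed to compounds for 18 hours at 37 C; luciferase read with One-Glo luminescence after 30 min at room temperature.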

[18] = qHTS assay to identify small molecule agonists of the estrogen related receptor signaling pathway with the pleiotropic PPARgamma coactivator (PGC) from Tox21 10K library (AID 1224842); further: nearly all actives have a fitted effect of over 15% in size
Summary of the method: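 PGC/ERR reporter cells (NTP line) were seeded 2,000 per well, rested 6 h at 37 C/5% CO2, then pin-dosed with compounds in DMSO for 18 h at 37 C; luciferase read by One-Glo luminescence after 30 min at room temperature.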

[19] = qHTS assay to identify small molecule agonists of the hypoxia (HIF-1) signaling pathway (AID 1224846; active means well fitted activation curve with a large enough effect in the signal ratio in the repeat runs, not every such curve was filed as active; the % refers to the signal ratio)
Summary of the method: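 HRE-bla ME-180 beta-lactamase reporter cells in medium with 0.5% dialyzed FBS, pre-incubated 5 h then exposed to compounds 17 h at 37C, 5% CO2; reporter induction read with CCF4-AM FRET substrate.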

[20] = qHTS assay to identify small molecule antagonists of the estrogen related receptor (ERR) signaling pathway from Tox21 library (AID 1224848); further: nearly all actives have a fitted effect of over 50% in size
Summary of the method: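 Cells: ERR line, 2,000/well; 6 h preincubation 37 C/5% CO2. Cpd in DMSO via pin tool; 18 h, 37 C. ONE-Glo, 30 min RT, luminescence.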

Measured: Potency

Cc1c(NC(=O)c2cccnc2)c(=O)n(-c2ccccc2)n1C
not listed: [17] | [18] | [19] | [20]
inactive: all other assays above

O=C(O)CCCCCC(=O)O
not listed: [13]
inactive: all other assays above

CC(=O)O[C@@H]1CC2CCC1(C)C2(C)C (some centres not stated)
not listed: [17] | [18] | [20]
inactive: all other assays above

COc1ccc2c(c1)c1c3n2CCN(C)C3=NCC1
not listed: [17] | [18] | [20]
inactive: all other assays above

O=Cc1ccccc1Cl
not listed: [13] | [14]
inactive: all other assays above

O=C(O)[C@H](O)c1ccccc1
not listed: [17] | [18] | [20]
inactive: all other assays above

CC(N)CCCC(C)(C)O (configuration not stated)
not listed: [17] | [18] | [19] | [20]
inactive: all other assays above

CC(=O)C(C)O (configuration not stated)
not listed: [17] | [18] | [20]
inactive: all other assays above
